Structures are written as SMILES. This is part of a sample that, as a whole, favours compounds with a hit. Of some 83,000 tested, about 20% had one in any assay.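 Cell lines were cultured in 96-well plates, exposed to a single compound concentration, and assessed for percent growth 48 hours later.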 Values without a mark were called inactive. Active and inactive are the calls of the source. How the source made its calls: active means growth percent below 10; inactive means the rest.

Common to all, as to experiment: NCI-60 one-dose screen, 48 h (100 = growth as untreated, 0 = no growth, -100 = all killed)
Holding throughout (conditions): 10 µM unless noted

For assay [1], the system named is NCI/ADR-RES ovarian.
For assay [2], the system named is T-47D breast.
In assay [3] the test system is BT-549 breast.
The test system of assay [4] is MDA-MB-435 melanoma.
Assay [5] has as its system SW-620 colon.
In assay [6] the test system is MCF7 breast.
For assay [7], the system named is HCT-116 colon.
In assay [8] the test system is HCC-2998 colon.
The test system of assay [9] is KM12 colon.

Consider `COC(=O)[C@@H](C)C[C@H](Cc1ccccc1)NC(=O)c1csc([C@@H](C[C@H](C(C)C)N(C)C(=O)[C@@H](NC(=O)CN(C)C)C2CC2)OC(C)=O)n1`, for which the growth is 54.7% in assay [1]; 72.8% in assay [2]; -21.1% (active) in assay [3]; 0.597% (active) in assay [4]; 35.8% in [5]; 17.7% in [6]. The growth was 3.84% (active) in assay [7], 16% in assay [8] and 7.64% (active) in [9].
In the case of `CC1CN1CCCCN1CC1C` (stereo unspecified), the growth in [1] was 108%; in assay [2] it was 101%; in [3], 103%; in [4], 111%; in [5], 105%; in assay [6], 93.8%. In addition, the growth is 95.7% in assay [7], 94.2% in assay [8] and 104% in [9].
As for `O=C(CC1(O)C(=O)N(Cc2ccccc2)c2ccc(F)cc21)c1ccc(C(=O)NCC2CCC3(CC2)OOC2(CCCCC2)OO3)cc1` (stereo unspecified), the growth is -48.6% (active) in assay [1]; -53.9% (active) in assay [2]; -19.7% (active) in [3]; -80.7% (active) in assay [4]; -62.3% (active) in [5]; 7.64% (active) in [6]. In addition, the values for the growth in assay [7], in assay [8] and in assay [9] were 4.47% (active), 44.9% and -68.1% (active), respectively.
On to `C[Se]C(=O)c1ccccc1OC(C)=O`, for which the growth in assay [1] was 35%; in assay [2], 89.1%; in [3], 27.9%; in assay [4], 46.4%; in [5], 79.6%; in assay [6] it was 53.3%. Moreover, the figures for the growth in assay [7], in assay [8] and in assay [9] were 19.6%, 95.5% and 88.9%, respectively.
Consider `Cn1cc(-c2csc(-c3cn(CCN4CCOCC4)c4ccccc34)n2)c2cccnc21`, for which the growth in [1] was 31.4%; in [2], 2.94% (active); in assay [3], 45.1%; in assay [4] it was 65.1%; in [5] it was 83.1%; in assay [6], 30.7%. Besides, the growth in [7] was 72.9%; in assay [8] it was 99.2%; in assay [9], 56.5%.
For `Clc1ccc(CSC(Cn2ccnc2)c2ccc(Cl)cc2Cl)cc1` (stereo unspecified), the growth in assay [1] is 14.1%; in [2], 29.5%; in assay [3] it was 4.34% (active); in [4] it was 31.4%; in [5], 29.2%; in [6] it was 20.9%. The figures for the growth in assay [7], in [8] and in assay [9] were 7.38% (active), 36.1% and 16.1%, respectively.
On to `COc1cc2c(c(OC)c1OC)-c1ccc([O-])c(=O)cc1[C@@H](NC(C)=O)CC2.COc1cc2c(c(OC)c1OC)-c1ccc([O-])c(=O)cc1[C@@H](NC(C)=O)CC2.[Cu+2]`, for which the growth was 40.4% in assay [1]; 41.1% in assay [2]; 12.8% in [3]; -18.8% (active) in assay [4]; 19.3% in assay [5]; 11% in assay [6]. The values for the growth in [7], in assay [8] and in assay [9] were 8.67% (active), -14.9% (active) and 6.75% (active), respectively.
Regarding `CC(=O)OC[C@]1(C)C=C2C(=O)[C@](C)(O)C3(CC3)C(C)=C2[C@H]1OC(=O)N(C)CCN(C)C(=O)OC(C)(C)C`, the growth in [1] was -2.04% (active); in assay [2] it was 8.4% (active); in assay [3], -32.8% (active); in assay [4], -47% (active); in [5], 10.4%; in assay [6], 2.67% (active). For the same molecule, the growth in assay [7] is 3.86% (active); in assay [8], 6.65% (active); in assay [9], 13%.
`CCCCN1CCCC[C@@H]1C(=O)N[C@H](C(=O)N(C)[C@H](CCc1nc(C(=O)N[C@@H](Cc2ccccc2)C[C@H](C)C(=O)OC)cs1)C(C)C)[C@@H](C)CC`: the growth in assay [1] was 65.7%; in assay [2], 44.2%; in assay [3], 36.4%; in [4] it was -30% (active); in [5] it was 63.7%; in assay [6], 18.5%. Also, the growth is 31.6% in assay [7], 61.7% in [8] and 28% in [9].
Consider `COc1ccc2c(c1)c(C1(O)CC(CSC#N)OC1=O)cn2C(=O)c1ccc(Cl)cc1` (stereo unspecified), for which the growth in [1] is 92.5%; in assay [2], 100%; in [3], 97.6%; in assay [4], 98.9%; in assay [5] it was 105%; in assay [6], 91.6%. Besides, the growth in assay [7] is 97%; in [8], 95.1%; in assay [9], 97.7%.
For `CC1[C@H](C)OC(=O)CC(O)CC(O)CC(O)CCC(O)C(O)C[C@]2(O)CC(O)C(C(=O)O)C(CC(OC3O[C@H](C)[C@@H](O)[C@H](N)[C@@H]3O)/C=C/C=C/C=C/C=C/CC/C=C/C=C/[C@H](C)[C@H]1O)O2` (stereo partly specified), the growth in [1] was 93.2%; in assay [2] it was 108%; in assay [3] it was 105%; in [4], 102%; in [5], 99.5%; in assay [6], 104%. The growth was 97% in assay [7], 103% in [8] and 106% in assay [9].
In the case of `ClCCN(CCCl)c1nc(Cl)c(C2CC(c3ccccc3)=NN2c2cc(Cl)cc(Cl)c2)s1` (stereo unspecified), the growth in assay [1] is 103%; in assay [2] it was 97.8%; in assay [3] it was 107%; in assay [4], 109%; in [5] it was 98.5%; in assay [6], 97.5%. Also, the growth in assay [7] is 98.1%; in assay [8] it was 105%; in [9], 100%.
As to `COc1cc2c(cc1OCCCCCn1c(-c3ccco3)nc3ccccc31)N=C[C@@H]1CCCN1C2=O`, the growth in assay [1] is 11.2%; in assay [2], 27.8%; in [3], 18%; in [4], -48.1% (active); in [5], 15%; in assay [6] it was 13.4%. In addition, the growth in assay [7] was 14.5%; in assay [8], -22.3% (active); in assay [9] it was 2.44% (active).
As for `Cc1cc(-c2nc3cc(F)ccc3[se]2)cc(F)c1N`, the growth is 98.7% in assay [1]; 14.2% in assay [2]; 84.4% in assay [3]; 101% in assay [4]; 90.7% in [5]; 2.88% (active) in assay [6]. The growth in assay [7] is 71.2%; in [8], 35.5%; in [9], 61.2%.

(Values after PubChem BioAssay (NCI).)
